The results in this text go back to publication PMC6212790, “How bacterial xenogeneic silencer rok distinguishes foreign from self DNA in its resident genome”.

Over roughly 33,000 sequences, “e-score” has its median near -0.037; the highest 2% begin near 0.34. The list comes from a sample in which the highest values are over-represented; it also holds similar and randomly drawn sequences.

The target in the experiment is T1, GST-Rok (full length) (Bacillus subtilis subsp. subtilis str. …, UniProt O34857 1-191).
T1 sequence: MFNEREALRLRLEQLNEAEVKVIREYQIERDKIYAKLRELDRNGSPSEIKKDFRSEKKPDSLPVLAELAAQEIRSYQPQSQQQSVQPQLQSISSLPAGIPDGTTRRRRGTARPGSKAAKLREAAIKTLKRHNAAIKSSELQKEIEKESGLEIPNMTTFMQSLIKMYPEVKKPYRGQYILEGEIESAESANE
Description: protein binding microarray; Rok is a gene silencer of Bacillus subtilis; high values mean tight binding. The conditions noted are these: protein: recombinant; tags: GST (pTH5325, pDEST15-Magic modified); dsDNA, one strand shown. The method, boiled down:
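Every oligonucleotide joins a 25-mer constant primer to a 35-mer variable part drawn from a de Bruijn sequence of order 10, so each non-palindromic 8-mer appears at least 32 times and each palindromic 8-mer 16 times. The preference for every 8-mer is reported as a unitless, rank-based enrichment score (E-score). This score spans 0.5 for the most favored 8-mer to −0.5 for the most disfavored.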
For the sequence AATACTGA, the binding signal came to 0.188 E-score.

For the sequence CCTAGGTA, the binding signal turned out to be 0.0506 E-score.

For CGTTACTA, the binding signal turned out to be 0.34 E-score.

In the case of CTATTGTC, the binding signal was -0.0651 E-score.

Consider CCCATTGA, for which the binding signal was -0.11 E-score.

Consider ATAAATAG, for which the binding signal is 0.322 E-score.

In the case of GACAAACA, the binding signal turned out to be 0.0661 E-score.

With CGTTCCTC, the binding signal was -0.0344 E-score.

As for ATCTACTC, the binding signal is 0.251 E-score.

As for AGACTACG, the binding signal is -0.152 E-score.

With CATTAGGC, the binding signal is -0.146 E-score.

On to CGCGCATA, for which the binding signal is 0.139 E-score.

For the sequence CAGTAACA, the binding signal was found to be 0.0586 E-score.

With CACTGACA, the binding signal came out at -0.161 E-score.

Take CACTATCA: the binding signal is 0.219 E-score.

With ATACGGTG, the binding signal turned out to be 0.0458 E-score.

Consider AATACTAT, for which the binding signal turned out to be 0.359 E-score.

On to GACTAAAA, for which the binding signal was 0.123 E-score.

In the case of GCAACTGA, the binding signal was found to be -0.0401 E-score.

CTAACGAG: the binding signal is 0.0146 E-score.

Turning to CTTAGTAC, the binding signal was 0.206 E-score.

Consider ACACTAGT, for which the binding signal is 0.32 E-score.

As to CGGCATGA, the binding signal was found to be -0.101 E-score.

Take ACGACCGC: the binding signal stood at 0.0315 E-score.

For the sequence ATGTAGTC, the binding signal was determined as 0.162 E-score.

Consider CAAATCTC, for which the binding signal is 0.0513 E-score.

In the case of GTGGGTAA, the binding signal stood at 0.142 E-score.

On to AGTACTAT, for which the binding signal was 0.388 E-score.

As to GAACTCGC, the binding signal is -0.0505 E-score.

For CGAACGTA, the binding signal was found to be 0.0863 E-score.

With CTTAATGC, the binding signal amounted to 0.13 E-score.

Consider CGACAGCG, for which the binding signal amounted to -0.036 E-score.

For the sequence ATACTGTC, the binding signal came out at 0.0898 E-score.

With ATTTTTGA, the binding signal was determined as 0.0221 E-score.

For the sequence ATCGAAAT, the binding signal was determined as 0.357 E-score.

For ATCGTTTC, the binding signal was found to be 0.14 E-score.

In the case of ATATTATG, the binding signal is 0.111 E-score.

AGTAGTTC: the binding signal stood at 0.413 E-score.

Regarding AGTGATAA, the binding signal came to 0.145 E-score.

With ATAGAAGC, the binding signal is 0.307 E-score.

ATCTACTA: the binding signal was 0.446 E-score.

In the case of ATATATGG, the binding signal was found to be 0.299 E-score.

On to GTATTTAA, for which the binding signal was 0.285 E-score.

Consider CAATGGTA, for which the binding signal stood at 0.322 E-score.

Regarding CAGTAACG, the binding signal is 0.112 E-score.

Consider GGAAGCTA, for which the binding signal was 0.285 E-score.

For the sequence TACTTACA, the binding signal came to 0.331 E-score.

Turning to AGTTCTAA, the binding signal was found to be 0.15 E-score.

In the case of AATTGGTA, the binding signal amounted to 0.339 E-score.

Turning to CGACGCAA, the binding signal is 0.0906 E-score.

As for AAACTACC, the binding signal came out at 0.475 E-score.

With AGCAAGCG, the binding signal worked out at -0.0451 E-score.

With AGTAATAT, the binding signal was 0.402 E-score.

Regarding CCAGACGG, the binding signal was -0.108 E-score.

On to TATTGCAA, for which the binding signal worked out at 0.253 E-score.

For GATTCTAA, the binding signal was 0.134 E-score.

As for AGTAAATA, the binding signal was determined as 0.387 E-score.

As to CATACTTC, the binding signal was 0.191 E-score.

With ACTACTAG, the binding signal turned out to be 0.346 E-score.

As to AATCTAAT, the binding signal is 0.263 E-score.

Consider GGTTTCTA, for which the binding signal turned out to be 0.334 E-score.

With AGTCTCTA, the binding signal was determined as 0.0503 E-score.

Turning to CTGTAGAA, the binding signal came to 0.345 E-score.

Turning to GAAGGTTA, the binding signal was found to be -0.0133 E-score.

In the case of GCATGTCA, the binding signal was -0.0408 E-score.

Turning to CGCCCTAC, the binding signal turned out to be -0.152 E-score.

On to CGTATACA, for which the binding signal was 0.227 E-score.

For the sequence GAAATGTA, the binding signal is 0.351 E-score.

CCTGTTGA: the binding signal came to -0.00587 E-score.

Consider ACATTAAT, for which the binding signal came to 0.245 E-score.

On to AATGCACG, for which the binding signal was -0.0533 E-score.

Regarding CCCAAACC, the binding signal was determined as -0.181 E-score.

As to ATATTGTG, the binding signal came out at 0.172 E-score.

Take ATGTTGGC: the binding signal came to 0.0169 E-score.

Consider AACTCTGA, for which the binding signal came to 0.0339 E-score.

Regarding CGTAGATC, the binding signal was found to be 0.21 E-score.

CATATATG: the binding signal came to 0.343 E-score.

Take CGTAAGGC: the binding signal came to -0.174 E-score.

As for ACAAGCCT, the binding signal was determined as -0.083 E-score.

For the sequence ACTAGGCG, the binding signal was -0.156 E-score.

For AACCTATA, the binding signal was 0.239 E-score.

As to AGCTACCT, the binding signal is 0.164 E-score.

Consider CACCATCG, for which the binding signal is -0.0961 E-score.

Consider CAGATATA, for which the binding signal amounted to 0.165 E-score.

In the case of CCAGGAGC, the binding signal was determined as -0.14 E-score.

As for GCCGCTCA, the binding signal is -0.181 E-score.

Turning to AACTAATT, the binding signal was found to be 0.32 E-score.

In the case of GCATGGGC, the binding signal was -0.196 E-score.

As to TATATAGA, the binding signal amounted to 0.404 E-score.

As to GTGATATA, the binding signal amounted to 0.25 E-score.

As for AAGTACAG, the binding signal is 0.272 E-score.

Consider TATAGAAA, for which the binding signal turned out to be 0.363 E-score.

For the sequence ACGGTTGC, the binding signal stood at -0.00987 E-score.

For the sequence GATTACTA, the binding signal was determined as 0.2 E-score.
